{"source": "patent US20210230599", "about": "“STEM-LOOP COMPOSITIONS AND METHODS FOR INHIBITING INTERLEUKIN-8” (VITRISA THERAPEUTICS, INC., published 2021)"}
{"biological_target": "Interleukin-8 (IL8, CXCL8), C-terminal His-tagged (Homo sapiens, UniProt P10145 SEQ:1-72)", "assay": "competition; competition TR-FRET; G18C", "conditions": "tags: C-terminal 6xHis (Sino Biological); ssRNA; 2'-F G, 2'-OMe A/C/U, 5' C6NH2, 3' idT", "protocol": "To better understand the sequence requirements and to confirm the stem structures of members of the Aptamer 3 family as determined from sequence covariation analysis from both the primary and secondary (degenerate) selections, a series of variants which included mutations and deletions to the predicted stems were synthesized and screened (Table 24). Activity of each of these variants were tested using a time resolved competition TR-FRET assay in which the labeled parent Aptamer 3 was competed with increasing concentrations of unlabeled variants for binding to IL8 (FIG. 14). Briefly, 2-fold dilutions of thermally equilibrated aptamers were made in TR-FRET Buffer (50 mM MOPS, pH 7.4, 125 mM NaCl, 5 mM KCl, 50 μM CHAPS, 0.1 mg/mL BSA, 1 mM CaCl₂, and 1 mM MgCl₂). 5 μL of aptamer or control solution was added to 5 μl mix of 10 nM C-terminal His-tagged-IL8, 60 nM ALEXA FLUOR® 647-labeled Aptamer, and 5 nM anti-His-Eu (Perkin Elmer) in a black wall low volume 384 well plate (Greiner). For control, 5 μl of 1000-fold excess of unlabeled parent aptamer or 5 μl TR-FRET buffer alone was added to the mix of ALEXA FLUOR® 647-labeled aptamer, His-IL8, and anti-His-Eu. The plate was covered with a plate seal and subsequently incubated in the dark for 1 hour at room temperature. The plate was read on a Biotek CYTATION™ 5 plate reader. […]", "units": {"binding signal": "fold worse than Aptamer 3"}}
{"sequence": "UGAUGACGGUAGAUUACCGGUAGAGUGACCGCAUCU", "binding signal": "> 10"}
